Screening data as filed in PubChem BioAssay.
PNC assembly inh = High Content Assay for Compounds that inhibit the Assembly of the Perinucleolar Compartment. PC3M PTB-GFP, PNC prevalence imaging, 16 h; active compounds read low. activity change (PNC), negative = inhibition, % at 10 µM. 140,000 tested, 3.1% active;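 active means readout at or below -70, meaning at least 70% loss of cells showing the perinucleolar compartment, a nuclear body marking cancer cells; inconclusive means readout between -30 and a set limit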;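 further: plate controls were DMSO wells for no effect and camptothecin positive control wells for full effect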
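PC3M cells stably expressing PTB-GFP, 750–1000 cells/well, treated 16 h at 37 °C with compound (23 nl of library stock), in duplicate. After paraformaldehyde fixation and Hoechst stain, imaged at 20x; PNC prevalence scored by image analysis.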
12-hLO inh = qHTS Assay for Inhibitors of 12-hLO (12-human lipoxygenase). Polyunsaturated fatty acid lipoxygenase ALOX12 (Homo sapiens), P18054. purified 12-hLO, xylenol orange hydroperoxide absorbance. Potency, µM (doses to about 57.1 µM), for the others: at the highest dose activity change, negative = inhibition, actives largely listed as inhibitors. 150,000 tested, 0.12% active; further: potency means the concentration at half of the fitted maximal effect; nearly all actives have a fitted effect of over 55% in size
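Purified human 12hLO (150 nM final) was preincubated with compounds for 15 min at room temperature in 25 mM Hepes pH 7.0, 0.01% Triton X-100, then reacted with 40 uM arachidonic acid for 30 min. Hydroperoxide was detected with ferrous iron/xylenol orange.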
GLA spleen mod = qHTS Assay for Inhibitors and Activators of Human alpha-Galactosidase From Spleen Homogenate. Potency, µM (doses to about 80 µM), inactives show top-dose activity change, negative = inhibition, actives largely listed as inhibitors. human spleen homogenate, 4MU-alpha-Gal fluorescence, 40 min. 240,000 tested, 0.008% active;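 further: potency means the concentration at half of the fitted maximal effect; 0% = enzyme with vehicle and -100% = no enzyme basal signal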
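Spleen homogenate 1 ug + cpd (titration) + 4-MU-alpha-D-galactopyranoside 1 mM; 37C 40 min; 50 mM citrate/phosphate pH 5.0, 0.01% Tween-20; stop pH 10; fluorescence 365/440; AC50 via Hill.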
ALDH1A1 block = qHTS Assay for Inhibitors of Aldehyde Dehydrogenase 1 (ALDH1A1) | Purified ALDH1A1, NADH fluorescence, propionaldehyde substrate | Potency, µM (highest dose often 75.3 µM), for the others: top-dose activity, negative = inhibition, hits mostly inhibitors | 220,000 tested, 7.3% active | AID 1030, 2008; active means well fitted inhibition curve with a large enough effect, not every such curve was filed as active; inconclusive means small, poorly fitted or top-dose-only effect, or another doubt; inactive means no such curve, though single readings can be large or run the other way;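 further: potency means the concentration at half of the fitted maximal effect; plate controls were no enzyme wells and a reference inhibitor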
HPGD inh = qHTS Assay for Inhibitors of HPGD (15-Hydroxyprostaglandin Dehydrogenase) | 15-hydroxyprostaglandin dehydrogenase [NAD(+)] (Homo sapiens), P15428 | purified HPGD, NADH fluorescence kinetic, PGE2 substrate | Potency, µM, for inactives: at the highest dose activity change, negative = inhibition, most hits filed as inhibitors | 150,000 tested, 4.3% active | AID 894, 2007; active means well fitted inhibition curve with a large enough effect, not every such curve was filed as active; inconclusive means small, poorly fitted or top-dose-only effect, or another doubt; inactive means no such curve, though single readings can be large or run the other way; further: potency means the concentration at half of the fitted maximal effect
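20 nM HPGD preincubated 15 min at room temperature with compound in 50 mM Tris-HCl pH 8, 0.01% Tween 20. Started with 1 mM NAD+ and 30 uM prostaglandin E2; NADH fluorescence (360/450 nm) read 5 times over 30-s intervals, last minus first.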
GLA inh pH 4.5 = qHTS Assay for Inhibitors of Human alpha-Galactosidase at pH 4.5 | 230,000 tested, under 10 active | Alpha-galactosidase A (Homo sapiens), P06280 | AID 1467, 2008 | activity change, negative = inhibition, % at 105 µM | purified enzyme, 4-MU-alpha-Gal fluorescence, pH 4.5;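 further: 0% = full activity with enzyme and -100% = basal without enzyme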
Target sequence (P06280 whole entry, looked up): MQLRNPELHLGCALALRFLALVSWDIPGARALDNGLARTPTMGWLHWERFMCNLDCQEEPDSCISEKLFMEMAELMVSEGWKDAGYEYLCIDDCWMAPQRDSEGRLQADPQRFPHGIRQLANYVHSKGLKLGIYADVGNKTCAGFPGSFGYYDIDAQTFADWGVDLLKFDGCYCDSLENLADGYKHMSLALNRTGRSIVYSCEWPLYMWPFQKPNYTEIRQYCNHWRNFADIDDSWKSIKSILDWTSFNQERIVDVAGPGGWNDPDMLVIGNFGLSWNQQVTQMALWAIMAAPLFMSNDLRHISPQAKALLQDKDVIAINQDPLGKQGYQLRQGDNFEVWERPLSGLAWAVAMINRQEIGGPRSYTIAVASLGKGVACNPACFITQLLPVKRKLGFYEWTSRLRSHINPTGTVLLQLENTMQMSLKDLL
Numbers without * were called inactive; ? = inconclusive; nt = no result shown; [ ] = another dose, or the depositor's remark. Hits are enriched below; roughly 10% of the tested compounds scored in any of these assays. Unless noted, the call rests on the fitted dose curve; in most records, active means well fitted curve in the direction sought with a large enough effect; inconclusive means small, poorly fitted or top-dose-only effect, or another doubt; inactive means no such curve, though single readings can be large; an effect the other way counts as inactive or inconclusive. Unless noted, on the % scale 0 is the no-effect control and ±100 the full control effect.

SMILES	PNC assembly inh	12-hLO inh	GLA spleen mod	ALDH1A1 block	HPGD inh	GLA inh pH 4.5
CCOC(=O)C1=C(C)NC(=O)N[C@@H]1c1coc2cc(C)cc(C)c2c1=O	nt	-1.7%[11.4 µM]	nt	5.2%[13.5 µM]	-1.4%	nt
COC(=O)c1sc(N)c(C(=O)OC)c1COC(=O)C1CC(=O)N(Cc2ccco2)C1 (centres undefined)	24.2	5.6%	11.0%	?	?	1.2
Cc1ccc(N2C(=O)CSC2=S)cc1C	nt	nt	-2.9%	?	nt	0.9
CCCCC#Cc1nc(N)c2ncn([C@@H]3O[C@H](C(=O)NCC)[C@@H](O)[C@H]3O)c2n1	nt	nt	?	7.94µM*	-7.2%	-6.3
C=CCN1C(=O)N/C(=C/c2ccc(N3CCOCC3)o2)C1=O	48.4	-2.9%	-7.5%	?	-20.0%	1.0
CC(C)(C)c1ccc(C(=O)NNC(=S)NCC2CCCO2)cc1 (centres undefined)	2.6	-1.3%	-0.9%	-11.1%	-2.5%	1.5
Cc1nonc1C(=O)N/N=C/c1ccc(O)c(O)c1	-16.3	-1.8%	0.0%	-8.5%	31.6µM*	4.8
Cc1ccc(-c2nc3ncccn3c2Nc2ccc3c(c2)OCO3)o1	-118.9*	-4.8%	-4.8%	?	-20.2%	8.3
CC(=O)Nc1ccc(S(=O)(=O)N(c2cccnc2)S(=O)(=O)c2ccc(NC(C)=O)cc2)cc1	-18.1	-1.5%	-1.6%	-2.8%	11.2µM*	-16.7
CCCCn1c(-c2csc3ccccc23)n[nH]c1=S	3.8	-9.9%	6.4%	?	?	-21.2
CCCCCCNC(=O)Nc1ccc(S(=O)(=O)Nc2ccc(CCNC[C@H](O)COc3ccc(O)cc3)cc2)cc1	nt	-6.1%	-0.3%	-3.5%	-19.5%	-13.5
O=C(O)[C@@H]1[C@@H]2C[C@H]([C@@H](Br)[C@H]2N2C(=O)CCC2=O)[C@@H]1C(=O)O	nt	9.0%[11.4 µM]	nt	-3.2%[13.5 µM]	-6.6%	nt
O=C(N/N=C/c1ccsc1)c1cc(-c2cccs2)nc2ccccc12	?	-9.7%	-0.6%	114.1%	?	11.8
Cc1ccc(NN2C(=O)C=CC2=O)cc1	-112.5*	-1.4%	0.7%	0.0%	-5.1%	3.9
N#C/C(=C\c1ccc(N2CCCCC2)o1)C(=O)Nc1cccc(Br)c1	-108.4*	0.2%	1.1%	?	-18.5%	2.1
COc1cccc(/C=C/C2=CC3(C)CC2(C)C(c2cccc(OC)c2)CC3=O)c1 (centres undefined)	nt	nt	13.9%[17.5 µM]	1.5%[13.5 µM]	nt	nt
CCOc1ccc(S(=O)(=O)N2CCN(c3ccccc3)CC2)c2cccnc12	?	7.4%	-8.8%	28.2µM*	-27.1%	-14.1
COc1cc(CNc2ccc(C)c(C)c2)cc(OC)c1OC	-28.7	-23.7%	-2.0%	8.91µM*	-10.8%	5.1
Cc1ccc(-c2cc(C(=O)NCc3cnn(C)c3C)c3cc(Br)ccc3n2)cc1	2.8	-10.6%	5.3%	1.5%	-2.6%	-4.5
Cc1ccc(Cn2nnc3c(=O)[nH]c(C(=O)NCc4ccco4)nc32)cc1	31.5	-7.1%	8.4%	4.4%	-25.4%	-13.2
CC(C)CC(=O)NC(NC(=S)Nc1sc2c(c1C#N)CCCC2)C(Cl)(Cl)Cl (centres undefined)	75.3	?	12.7%	3.55µM*	14.1µM*	-8.7
COc1cc(S(=O)(=O)N2CCOCC2)ccc1NC(=O)COC(=O)CC12CC3CC(CC(C3)C1)C2	13.9	-4.6%	-3.9%	-1.4%	-10.4%	-6.2
N#Cc1cccc(-c2ccc3ncnc(NCCN4CCOCC4)c3c2)c1	nt	nt	0.5%	-6.5%	nt	nt
Cc1ccc(C2NC(=O)NC(O)(C(F)(F)F)C2C(=O)c2ccccc2)o1 (centres undefined)	-26.4	6.2%	3.2%	8.91µM*	-9.2%	-0.3
CC1CCc2nc(NC(=O)Cc3cccs3)sc2C1 (centres undefined)	?	-7.7%	-2.6%	20µM*	-24.4%	-4.5
c1ccc(-c2nnc(CSc3nnc(-c4cccs4)o3)o2)cc1	24.1	3.0%	7.4%	?	15.8µM*	6.4
CCCC[C@H](NC(=O)[C@H](CC(C)C)NC(=O)[C@@H](Cc1c[nH]c2ccccc12)NC(=O)[C@H](Cc1ccccc1)NC(=O)[C@@H](Cc1c[nH]c2ccccc12)NC(=O)[C@H](CC(N)=O)NC(=O)[C@@H](Cc1c(Cl)cccc1Cl)NC(=O)[C@@H]1CCCN1C(=O)[C@H](Cc1ccccn1)NC(=O)[C@@H]1CCCN1C(=O)[C@H](N)CCCCNC(=O)c1cccnc1)C(N)=O	nt	nt	-3.4%	nt	nt	nt
Cc1c(C(=O)N/N=C/c2ccc(N(C)C)cc2)[nH]c2ccc(Cl)cc12	-113.0*	-1.2%	7.4%	?	-18.1%	0.7
COc1ccc(C(=O)CSc2nn3c(=O)c(C(C)(C)C)nnc3s2)cc1	?	-1.5%	-20.3%	0.398µM*	-16.0%	-4.2
